In all, about 1,600 compounds were measured (“Hit score”: median about 0.13, highest 2% from about 0.46 on). This is one part of a sample in which the highest values are shown more often than they occur.

Drawing on ChEMBL document CHEMBL4303122, “Identification of potential treatments for COVID-19 through artificial intelligence-enabled phenomic analysis of human cells infected with SARS-CoV-2” (2020), this text covers Hit score for 65 compounds.

The subject of the experiment is SARS-CoV-2. The experiment is described as follows: Antiviral activity against SARS-CoV-2 (USA-WA1/2020 strain) measured by imaging in HRCE cells at MOI 0.4 after 96 hrs (reported as hit score from 0-1 for on-disease vs off-disease activity: scores >0.6 considered hits). It is filed as functional, Homo sapiens.
Consider `CC(C)NCC(O)COc1cccc2[nH]c3ccccc3c12` (stereo not given) [CARAZOLOL], for which the Hit score turned out to be 0.4815.
As for `C[C@]1(Cn2ccnn2)[C@H](C(=O)O)N2C(=O)C[C@H]2S1(=O)=O` [TAZOBACTAM], the Hit score amounted to 0.04532.
The result for `Cc1ccc2c(Cl)cc(Cl)c(O)c2n1` [CHLORQUINALDOL] reads 0.2863.
`CC(C)NCC(O)COc1ccc(CCOCC2CC2)cc1` (stereo not given) [BETAXOLOL] yielded a Hit score of 0.2742.
For the compound `CC(C)(C)NCC(O)c1ccccc1Cl` (stereo not drawn) [TULOBUTEROL], the Hit score was -0.01366.
Turning to `N#Cc1cc2c(cc1[N+](=O)[O-])=NC(=O)C(=O)N=2`, the Hit score came to 0.1284.
`Cc1nc(NC(=O)N2CCC[C@H]2C(N)=O)sc1-c1ccnc(C(C)(C)C(F)(F)F)c1` [ALPELISIB]: the Hit score was determined as 0.6194.
`C[C@]12CC[C@H]3[C@@H](CC[C@@]45O[C@@H]4C(O)=C(C#N)C[C@]35C)[C@@H]1CC[C@@H]2O` [TRILOSTANE] came in with a Hit score of 0.3178.
Compound `OCCOCCN1CCN(C(c2ccccc2)c2ccc(Cl)cc2)CC1` (stereo not given) [HYDROXYZINE] showed a Hit score of 0.00308.
As to `C[C@H](C(=O)O)c1ccc(-c2ccccc2)c(F)c1` [ESFLURBIPROFEN], the Hit score was 0.1907.
As to `Cc1ccccc1C(=O)Nc1ccc(C(=O)N2CCCC(N(C)C)c3ccccc32)cc1` (stereo not given) [MOZAVAPTAN], the Hit score is 0.1836.
`NCCCC[C@H](N)C(=O)O.N[C@@H](CSCC(=O)O)C(=O)O.O`: the Hit score was found to be 0.1749.
Turning to `Oc1c(Cl)cc(Cl)c(Cl)c1Cc1c(O)c(Cl)cc(Cl)c1Cl` [HEXACHLOROPHENE], the Hit score stood at 0.5286.
`Cc1ccc(C(=O)Nc2ccc(CN3CCN(C)CC3)c(C(F)(F)F)c2)cc1C#Cc1cnc2cccnn12` [PONATINIB] yielded a Hit score of 0.5086.
Regarding `COc1cccc(N2CCN(C3=Nc4c(F)cccc4[C@H](CC(=O)O)N3c3cc(C(F)(F)F)ccc3OC)CC2)c1` [LETERMOVIR], the Hit score is listed as 0.3651.
With `C=C1c2c(Cl)ccc(O)c2C(=O)C2=C(O)[C@]3(O)C(=O)C(C(N)=O)=C(O)[C@@H](N(C)C)[C@@H]3[C@@H](O)[C@H]12.O=C(O)c1cc(S(=O)(=O)O)ccc1O` [MECLOCYCLINE SULFOSALICYLATE] the figure was 0.1338.
With `CC(C)(CO)c1cc2cc(NC(=O)C3(c4ccc5c(c4)OC(F)(F)O5)CC3)c(F)cc2n1C[C@@H](O)CO` [TEZACAFTOR] the figure was 0.1873; with `CC(SC(=O)c1cccs1)C(=O)NCC(=O)O` (stereo not given) [STEPRONIN], 0.2404; with `CCCCc1nc(Cl)c(C(=O)O)n1Cc1ccc(-c2ccccc2-c2nn[nH]n2)cc1` [CARBOXYLIC ACID METABOLITE], 0.01747.
As to `N=C(N)c1ccc(/C=C/c2ccc(C(=N)N)cc2O)cc1` [HYDROXYSTILBAMIDINE], the Hit score is reported as 0.4886.
As to `Cc1ccc2c(c1)[C@]13CCCC[C@@H]1[C@H](C2)N(C)CC3` [DIMEMORFAN], the Hit score was determined as 0.08461.
For `Cc1cn(-c2cc(NC(=O)c3ccc(C)c(Nc4nccc(-c5cccnc5)n4)c3)cc(C(F)(F)F)c2)cn1` [NILOTINIB], the Hit score is on record as 0.4816.
For `C=C1/C(=C\C=C2/CCC[C@]3(C)[C@@H]([C@H](C)CC[C@@H](O)C(C)C)CC[C@@H]23)C[C@@H](O)C[C@@H]1O` [TACALCITOL], the Hit score was determined as 0.4469.
`CC[C@@H]1/C=C(\C)C[C@H](C)C[C@H](OC)[C@H]2O[C@@](O)(C(=O)C(=O)N3CCCC[C@H]3C(=O)O[C@H](/C(C)=C/[C@@H]3CC[C@H](Cl)[C@H](OC)C3)[C@H](C)[C@@H](O)CC1=O)[C@H](C)C[C@@H]2OC` [PIMECROLIMUS] returned a Hit score of 0.2951.
With `CC[C@@H](CO)NC(=O)[C@@H]1C=C2c3cccc4[nH]cc(c34)C[C@H]2N(C)C1` [METHYLERGONOVINE], the Hit score was found to be 0.219.
In the case of `CC(C)NC[C@@H](O)COc1cccc2ccccc12` [DEXPROPRANOLOL], the Hit score is reported as 0.4686.
`C#C[C@]1(OC(C)=O)CC[C@H]2[C@@H]3CCC4=CC(=O)CC[C@@H]4[C@H]3CC[C@@]21C` [NORETHINDRONE ACETATE] returned a Hit score of 0.06494.
With `CC(=O)O[C@]1(C(C)=O)CC[C@H]2[C@@H]3C=C(C)C4=CC(=O)CC[C@@H]4[C@H]3CC[C@@]21C` [NOMEGESTROL ACETATE], the Hit score is on record as 0.2782.
Regarding `Cn1cnc2c(F)c(Nc3ccc(Br)cc3F)c(C(=O)NOCCO)cc21` [BINIMETINIB], the Hit score was determined as 0.0233.
`Cc1nc2ccccc2n1Cc1ccc(Cl)cc1` [CHLORMIDAZOLE] displayed a Hit score of -0.04269.
In the case of `C[C@H](Nc1ncnc2nc[nH]c12)c1cc2cccc(Cl)c2c(=O)n1-c1ccccc1` [DUVELISIB], the Hit score is recorded as 0.6035.
In the case of `CC1(C)O[C@@H]2[C@@H](CO[C@@]3(COS(N)(=O)=O)OC(C)(C)O[C@@H]23)O1` [TOPIRAMATE], the Hit score was determined as 0.1748.
Regarding `CCCCC(F)(F)[C@@]1(O)CC[C@H]2[C@@H](CC(=O)[C@@H]2CCCCCCC(=O)O)O1` [LUBIPROSTONE], the Hit score worked out at 0.08446.
For `CO/N=C(\C(=O)N[C@@H]1C(=O)N2C(C(=O)O)=C(CSc3nnnn3C)CS[C@H]12)c1csc(N)n1` [CEFMENOXIME], the Hit score is 0.1641.
In the case of `CC1(C)C(/C=C/C=C/C=C/C=C2\N(CCCCS(=O)(=O)[O-])c3ccc4ccccc4c3C2(C)C)=[N+](CCCCS(=O)(=O)[O-])c2ccc3ccccc3c21.[Na+]` [INDOCYANINE GREEN], the Hit score is 0.2338.
`Cc1oc(=O)oc1COC(=O)C1=C([C@H]2CCCO2)S[C@@H]2[C@@H]([C@@H](C)O)C(=O)N12` [FAROPENEM MEDOXOMIL]: the Hit score was 0.000691.
`CC(=O)c1c(C)c2cnc(Nc3ccc(N4CCNCC4)cn3)nc2n(C2CCCC2)c1=O` [PALBOCICLIB] gave a Hit score of 0.007482.
Turning to `CO/N=C(\C(=O)N[C@@H]1C(=O)N2C(C(=O)OCOC(=O)C(C)(C)C)=C(C)CS[C@H]12)c1csc(N)n1`, the Hit score is on record as 0.2495.
With `Cl.OC(CNCC(O)C1CCc2cc(F)ccc2O1)C1CCc2cc(F)ccc2O1` (stereo not given) [NEBIVOLOL HYDROCHLORIDE], the Hit score amounted to 0.4783.
Turning to `CC(=O)[C@@]1(O)CC[C@H]2[C@@H]3CCC4=CC(=O)CCC4=C3[C@@H](c3ccc(N(C)C)cc3)C[C@@]21C` [ULIPRISTAL], the Hit score was 0.1448.
In the case of `CN1CC(=O)N2[C@H](c3ccc4c(c3)OCO4)c3[nH]c4ccccc4c3C[C@@H]2C1=O`, the Hit score is on record as 0.2898.
The result for `CC(C)NCC(O)COc1cccc2[nH]ccc12` (stereo not given) [PINDOLOL] reads 0.3758; that for `CCCCc1oc2ccc(NS(C)(=O)=O)cc2c1C(=O)c1ccc(OCCCN(CCCC)CCCC)cc1` [DRONEDARONE], 0.03796.
Take `CCCCCCOC(=O)CCC(=O)CN` [HEXAMINOLEVULINATE]: the Hit score amounted to 0.1128.
The result for `Nc1nc(=O)c2c([nH]1)NC[C@H](CNc1ccc(C(=O)N[C@@H](CCC(=O)O)C(=O)O)cc1)N2C=O` [LEVOLEUCOVORIN] reads 0.1157; that for `CC(C)(C)NCC(O)c1cc(Cl)c(N)c(Cl)c1` (stereo not drawn) [CLENBUTEROL], -0.07437.
`CC(C)OC(=O)CCC/C=C\C[C@@H]1[C@@H](CC[C@@H](O)CCc2ccccc2)[C@H](O)C[C@@H]1O` [LATANOPROST] gave a Hit score of 0.04489.
`O=P(O)(O)C(Sc1ccc(Cl)cc1)P(=O)(O)O` [TILUDRONIC ACID] had a Hit score of 0.04613.
`C[C@@H](O)[C@H]1C(=O)N2C(C(=O)O)=C([C@H]3CCCO3)S[C@H]12` [FAROPENEM] displayed a Hit score of 0.1823.
The result for `CC(C)(C)NC[C@H](O)COc1cccc2c1CCCC2=O` [LEVOBUNOLOL] reads 0.1851; that for `CCCCC(C)(O)C/C=C/[C@H]1[C@H](O)CC(=O)[C@@H]1CCCCCCC(=O)OC` (stereo not given in full) [MISOPROSTOL], -0.07952.
In turn, `O=[N+]([O-])c1cncn1CCN1CCOCC1` [NIMORAZOLE] gave a Hit score of 0.1444.
Consider `CO/N=C(\C(=O)N[C@@H]1C(=O)N2C(C(=O)[O-])=C(C[n+]3cccc4c3CCC4)CS[C@H]12)c1csc(N)n1` [CEFPIROME], for which the Hit score is recorded as 0.1204.
`CCCCCCCCCCCCCCCC(=O)O[C@@H]1[C@@H](O)[C@@H](O)[C@@H]([C@H](NC(=O)[C@@H]2C[C@@H](CCC)CN2C)[C@H](C)Cl)O[C@@H]1SC` [CLINDAMYCIN PALMITATE] had a Hit score of 0.1881.
In turn, `Cl.OC[C@H]1NC[C@@H](O)[C@@H](O)[C@@H]1O` registered a Hit score of 0.1457.
Compound `Cc1cc(-c2ccc(/N=N/c3ccc4c(S(=O)(=O)[O-])cc(S(=O)(=O)[O-])c(N)c4c3O)c(C)c2)ccc1/N=N/c1ccc2c(S(=O)(=O)[O-])cc(S(=O)(=O)[O-])c(N)c2c1O.[Na+].[Na+].[Na+].[Na+]` [EVANS BLUE] gave a Hit score of 0.2486.
As to `CCC(c1ccccc1)c1c(O)c2ccccc2oc1=O` (stereo not drawn) [PHENPROCOUMON], the Hit score was 0.1829.
`O=C(C[S+]([O-])Cc1ccco1)NC/C=C\COc1cc(CN2CCCCC2)ccn1` (stereo not drawn) [LAFUTIDINE] yielded a Hit score of 0.2245.
With `CC(C)(C)C(=O)OCC(=O)[C@H]1CC[C@H]2[C@@H]3CCC4=CC(=O)CC[C@]4(C)[C@H]3CC[C@]12C` [DESOXYCORTICOSTERONE PIVALATE], the Hit score came to 0.2223.
Turning to `C[N+]1(CC2CC2)[C@@H]2C[C@@H](OC(=O)[C@H](CO)c3ccccc3)C[C@H]1[C@@H]1O[C@@H]12` (stereo not given in full) [CIMETROPIUM], the Hit score is 0.08586.
As for `CO[C@H]1C(=O)[C@]2(C)[C@@H](OC)C[C@H]3OC[C@@]3(OC(C)=O)[C@H]2[C@H](OC(=O)c2ccccc2)[C@]2(O)C[C@H](OC(=O)[C@H](O)[C@@H](NC(=O)OC(C)(C)C)c3ccccc3)C(C)=C1C2(C)C` [CABAZITAXEL], the Hit score was -0.8282.
In turn, `O=C(O)c1cccc(-c2noc(-c3ccccc3F)n2)c1` came in with a Hit score of 0.2151.
The compound `COc1ccc2c(O[C@@H]3C[C@H]4C(=O)N[C@]5(C(=O)NS(=O)(=O)C6CC6)C[C@H]5/C=C\CCCCN(C)C(=O)[C@@H]4C3)cc(-c3nc(C(C)C)cs3)nc2c1C` yielded a Hit score of 0.1824.
The result for `CCOc1nc2cccc(C(=O)O)c2n1Cc1ccc(-c2ccccc2-c2noc(=O)[nH]2)cc1` [AZILSARTAN] reads 0.1513.
In turn, `COC(=O)C[C@](O)(CCC(C)(C)O)C(=O)O[C@@H]1C(OC)=C[C@]23CCCN2CCc2cc4c(cc2[C@H]13)OCO4` [HARRINGTONINE] had a Hit score of 0.07403.
